Measurements taken from PubChem BioAssay.
For some assays here: Potency and affinity values are given separately. The source made the active and inactive calls.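 The calls were made as follows, unless noted: active = primary screen hit whose calcium fluorescence ratio, in both repeats, exceeds the weak agonist control mean by 3 SD; inactive = the rest.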

How the values were obtained:
[1] = system: TRPC4 beta (transient receptor potential cation channel C4), mouse; assay: TRPC4 cation channel opening, retest – cell-based, Fluo4 calcium, HEK293 TRPC4beta/mu-opioid, duplicates, 10 µM, confirmation (AID 2426;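 active = fluorescence ratio normalized to control raised more than 50% in primary screen plus both repeat runs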;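 as to activation: percent rise of integrated ratio over buffer wells lacking compound which define 0%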); details: Fluo4 calcium fluorescence, at 10 µM; active compounds read high
[2] = system: transient receptor potential cation channel C4 beta (TRPC4), mouse; assay: TRPC4 cation channel opening, second retest – cell-based, second round, Fluo4, HEK293 TRPC4beta/mu-opioid, 1 µM, confirmation (AID 2461;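 active = primary screen active and over 50% activation in each of two duplicate runs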;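 as to activation: 0% = wells without test compound as baseline of integrated fluorescence ratio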); details: Fluo4 calcium fluorescence, at 1 µM; active compounds read high
[3] = system: TRPC4 (transient receptor potential cation channel C4 beta), mouse; assay: potentiation of DAMGO EC20 TRPC4 response – cell-based, second round, Fluo-4, HEK293 TRPC4beta/mu-opioid, 1 µM, confirmation (AID 2554;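 active = primary screen hit whose fluorescence ratio, in both repeats, exceeds the weak agonist control mean by 3 SD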); details: DAMGO EC20, Fluo-4 calcium flux, at 1 µM; active compounds read high
[4] = system: TRPC4 beta (transient receptor potential cation channel C4), mouse; assay: potentiation of DAMGO EC20 TRPC4 response – cell-based, Fluo-4, HEK293 TRPC4beta/mu-opioid, confirmation (AID 2555); details: DAMGO EC20, Fluo-4 calcium flux, at 10 µM; active compounds read high
[5] = target: Short transient receptor potential channel 4 (Mus musculus) (UniProt Q9QUQ5); assay: blockers of DAMGO-evoked TRPC4 calcium flux – cell-based, Fluo4, HEK293 TRPC4beta/mu-opioid, confirmation (AID 2636;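 active = calcium signal cut by more than 3 SD below the full-agonist control yet still positive, in both repeats and the earlier primary screen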); details: at 10 µM; active compounds read high
Chain of Short transient receptor potential channel 4 (Mus musculus) (Q9QUQ5 whole entry, looked up): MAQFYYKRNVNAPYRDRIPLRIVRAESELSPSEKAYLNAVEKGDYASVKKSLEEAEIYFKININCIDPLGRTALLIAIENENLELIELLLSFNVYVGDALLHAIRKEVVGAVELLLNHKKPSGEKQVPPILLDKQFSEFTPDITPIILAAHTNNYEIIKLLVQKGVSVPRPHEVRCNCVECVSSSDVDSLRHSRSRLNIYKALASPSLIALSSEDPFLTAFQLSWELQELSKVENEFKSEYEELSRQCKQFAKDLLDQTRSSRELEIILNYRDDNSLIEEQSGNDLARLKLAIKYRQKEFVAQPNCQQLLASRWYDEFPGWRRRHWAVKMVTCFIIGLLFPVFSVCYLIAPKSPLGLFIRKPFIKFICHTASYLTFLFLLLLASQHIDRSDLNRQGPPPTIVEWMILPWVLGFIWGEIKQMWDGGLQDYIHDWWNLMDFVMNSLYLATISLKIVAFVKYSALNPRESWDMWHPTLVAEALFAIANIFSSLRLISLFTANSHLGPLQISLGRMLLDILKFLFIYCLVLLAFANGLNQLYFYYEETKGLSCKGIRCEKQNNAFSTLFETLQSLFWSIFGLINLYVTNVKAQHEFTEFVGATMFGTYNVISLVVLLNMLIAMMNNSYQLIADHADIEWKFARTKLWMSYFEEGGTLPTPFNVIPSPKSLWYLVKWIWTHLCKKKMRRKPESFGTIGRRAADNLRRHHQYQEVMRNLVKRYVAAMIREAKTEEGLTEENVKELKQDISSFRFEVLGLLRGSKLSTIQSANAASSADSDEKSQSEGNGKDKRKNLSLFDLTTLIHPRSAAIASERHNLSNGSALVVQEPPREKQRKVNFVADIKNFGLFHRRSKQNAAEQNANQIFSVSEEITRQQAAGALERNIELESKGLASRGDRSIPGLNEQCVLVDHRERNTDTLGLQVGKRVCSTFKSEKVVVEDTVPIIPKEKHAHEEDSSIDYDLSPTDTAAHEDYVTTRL

[6] = target: Short transient receptor potential channel 4 (Mus musculus) (UniProt Q9QUQ5); assay: blockers of DAMGO-evoked TRPC4 calcium flux – cell-based, second round, Fluo4, HEK293 TRPC4beta/mu-opioid, 1 µM, confirmation (AID 2637;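 active = calcium signal ratio cut to more than 3 SD under the fully stimulated control mean yet still positive, in both repeats and the primary screen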); details: at 1 µM; active compounds read high
[7] = target: Short transient receptor potential channel 4 (Mus musculus) (UniProt Q9QUQ5); assay: calcium entry via TRPC4 opening agents – cell-based, HEK293 TRPC4/mu-opioid, Fluo-4 calcium, dose response (AID 434937;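 active = primary screen activator hit with a dose response curve and TRPC4 channel activation at any tested dose; inactive = no activation, no dose response, or not a primary hit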)
[8] = target: Short transient receptor potential channel 4 (Mus musculus) (UniProt Q9QUQ5); assay: block of DAMGO-driven TRPC4 calcium entry – cell-based, HEK293 TRPC4/mu-opioid, Fluo-4 calcium, dose response (AID 434942;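 active = primary screen inhibitor hit that blocks the TRPC4 channel at some tested dose, yielding a dose curve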)
[9] = target: Short transient receptor potential channel 6 (Mus musculus) (UniProt Q61143); assay: TRPC6 blockade by TRPC4 inhibitor hits – cell-based, HEK293, membrane potential dye, duplicate, selectivity assay for TRPC4 inhibitor project, confirmation (AID 434948;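 active = active in primary screen and both duplicates, each dropping signal beyond three positive-control SD with fluorescence still positive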); details: HEK293 TRPC6, membrane potential dye fluorescence, at 10 µM, stimulated with maximal-effect acetylcholine; active compounds read high
Chain of Short transient receptor potential channel 6 (Mus musculus) (Q61143 whole entry, looked up): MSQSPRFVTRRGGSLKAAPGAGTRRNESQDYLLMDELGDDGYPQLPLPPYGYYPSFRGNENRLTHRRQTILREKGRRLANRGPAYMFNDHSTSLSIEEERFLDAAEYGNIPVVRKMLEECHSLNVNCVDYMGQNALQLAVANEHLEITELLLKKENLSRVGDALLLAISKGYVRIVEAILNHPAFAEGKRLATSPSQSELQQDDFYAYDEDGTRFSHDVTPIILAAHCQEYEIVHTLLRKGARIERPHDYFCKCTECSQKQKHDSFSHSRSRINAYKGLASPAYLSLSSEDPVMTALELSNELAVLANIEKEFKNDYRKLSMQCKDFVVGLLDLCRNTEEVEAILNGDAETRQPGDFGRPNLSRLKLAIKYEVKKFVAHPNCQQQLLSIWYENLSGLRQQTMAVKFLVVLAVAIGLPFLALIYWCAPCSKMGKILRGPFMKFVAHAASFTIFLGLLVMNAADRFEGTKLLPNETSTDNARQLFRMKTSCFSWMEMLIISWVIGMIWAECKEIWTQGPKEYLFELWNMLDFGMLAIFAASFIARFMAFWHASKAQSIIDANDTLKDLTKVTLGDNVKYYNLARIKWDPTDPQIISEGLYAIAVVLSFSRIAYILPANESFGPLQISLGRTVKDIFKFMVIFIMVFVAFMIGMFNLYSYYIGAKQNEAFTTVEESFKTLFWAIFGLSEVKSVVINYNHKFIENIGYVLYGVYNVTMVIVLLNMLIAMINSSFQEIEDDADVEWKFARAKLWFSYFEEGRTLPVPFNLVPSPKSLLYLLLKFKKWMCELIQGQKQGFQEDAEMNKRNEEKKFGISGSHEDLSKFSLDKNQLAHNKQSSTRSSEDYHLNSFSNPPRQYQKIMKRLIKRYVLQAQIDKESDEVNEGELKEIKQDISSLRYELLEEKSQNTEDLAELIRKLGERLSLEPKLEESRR

[10] = target: Short transient receptor potential channel 6 (Mus musculus) (UniProt Q61143); assay: TRPC6 opening by TRPC4 activator hits – cell-based, HEK293, membrane potential dye, duplicate, selectivity assay for TRPC4 activator project, confirmation (AID 434950;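 active = membrane potential signal rise above negative control mean plus 3 SD in both duplicates, also active in the earlier TRPC4 screen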;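 as to activation: 0% = buffer only wells and 100% = acetylcholine maximal-effect wells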); details: HEK293 TRPC6, membrane potential fluorescence, at 10 µM; activation: active compounds read high; outcome: activation
[11] = target: Short transient receptor potential channel 6 (Mus musculus) (UniProt Q61143); assay: positive modulators of mouse TRPC6 channel – HEK293 cells, membrane potential dye, duplicate, selectivity assay for TRPC4 potentiator project, confirmation (AID 434952;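 active = compound raising the membrane signal above positive-control mean plus 3 SD in both repeats, and a primary screen hit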); details: HEK293 TRPC6, membrane potential dye fluorescence, at 10 µM, maximal acetylcholine added after compound; active compounds read high
[12] = target: Short transient receptor potential channel 4 (Mus musculus) (UniProt Q9QUQ5); assay: calcium flux activators in TRPC4/5HT1a cells, counter-screen for TRPC4 activator project, cell-based, second counter screen, HEK293 TRPC4/5HT1a, Fluo-4 (AID 434977;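 active = calcium signal rise above buffer-control mean plus 5 SD in both duplicates, and also a hit in the primary screen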;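 as to activation: plate controls were assay buffer for no effect and maximal serotonin response for full effect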); details: Fluo-4 calcium flux, at 10 µM; active compounds read high
[13] = serotonin-gated TRPC4 signal block – cell-based, second counter screen, HEK293 TRPC4/5HT1a, Fluo-4, counter-screen for TRPC4 inhibitor project, confirmation (AID 434978;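 active = primary screen active whose calcium signal fell more than 3 SD beyond the full-serotonin control mean in both duplicate plates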;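 also: serotonin given first at submaximal then at maximal dose after compound preincubation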); details: Fluo-4 calcium flux, at 10 µM, serotonin added to trigger calcium flux; active compounds read high
[14] = system: TRPC4 (mouse), co-expressed with 5HT1a in HEK293; assay: enhancement of serotonin-evoked TRPC4 response – cell-based, second counter screen, HEK293 TRPC4/5HT1a, Fluo-4, counter-screen for TRPC4 potentiator project, confirmation (AID 434979;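 active = signal rise over 3 SD above mean of control wells given weak agonist, in both repeats and first screen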); details: Fluo-4 calcium flux, at 10 µM, serotonin added at its EC20 dose; active compounds read high
[15] = nonspecific calcium rise without TRPC4 – cell-based, HEK293 mu-opioid receptor line, counter-screen for TRPC4 activator project, confirmation (AID 449723;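 active = hit in primary screen, with calcium signal over 5 SD above buffer well mean in both duplicates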;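 also: counter screen cells carry the mu-opioid receptor alone and lack TRPC4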); details: HEK293 mu-opioid cells, Fluo-4 calcium fluorescence, at 10 µM; active compounds read high
[16] = nonspecific potentiation of DAMGO calcium response – cell-based, HEK293 mu-opioid receptor line, counter-screen for TRPC4 allosteric potentiator project, confirmation (AID 449724;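 active = calcium signal rise more than 3 SD above the low-dose agonist control mean, in both duplicate plates and the primary screen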); details: HEK293 mu-opioid receptor cells, Fluo-4 calcium flux, at 10 µM, compound added before EC20 DAMGO stimulus; active compounds read high
[17] = target: Short transient receptor potential channel 4 (Mus musculus) (UniProt Q9QUQ5); assay: potentiation of DAMGO-evoked TRPC4 calcium signal – cell-based, HEK293 TRPC4/mu-opioid, Fluo-4 calcium, EC20 DAMGO, dose response (AID 434941;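 active = earlier screen potentiator hit that boosts the TRPC4 ion channel at some dose, with a dose response; inactive = no potentiation, no dose response, or not a prior hit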;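 also: calcium entry triggered by an EC20 dose of DAMGO at the co-expressed mu-opioid receptor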)

CCCCn1c(SCC(=O)N2c3ccccc3Sc3ccccc32)nc2c1c(=O)n(C)c(=O)n2C
inactive: outcome [1] | outcome [2] | outcome [5] | outcome [6] | outcome [7] | outcome [8] | outcome [9] | outcome [10] | outcome [11] | outcome [12] | outcome [13] | outcome [15] | outcome [16]
active: potentiation [3] 8% | potentiation [4] 97% | potentiation [14] 93.4%

Cc1cc(OCC(=O)NC2CCCCC2)ccc1Cl
active: potentiation [14] 97.2%
inactive: outcome [1] | outcome [2] | outcome [3] | outcome [4] | outcome [5] | outcome [6] | outcome [7] | outcome [8] | outcome [9] | outcome [10] | outcome [11] | outcome [12] | outcome [13] | outcome [15] | outcome [16]

COc1cccc(CN2CCNC(=O)C2CC(=O)N(C)CCc2ccccn2)c1 (centres undefined)
inactive: outcome [3] | outcome [4] | outcome [5] | outcome [6] | outcome [17] | outcome [8] | outcome [9] | outcome [10] | outcome [11] | outcome [13] | outcome [14] | outcome [15] | outcome [16]
active: activation [1] 186% | activation [2] 92% | activation [12] 39%

Cc1cccc(Cn2c(N3CCN(c4ccccc4)CC3)nc3c2c(=O)n(C)c(=O)n3C)c1
active: potentiation [4] 71% | potentiation [14] 59.2%
inactive: outcome [1] | outcome [2] | outcome [3] | outcome [5] | outcome [6] | outcome [7] | outcome [8] | outcome [9] | outcome [10] | outcome [11] | outcome [12] | outcome [13] | outcome [15] | outcome [16]

COc1ccc(Cl)cc1C(=O)NCCN(C)C
active: potentiation [14] 13.6%
inactive: outcome [1] | outcome [2] | outcome [3] | outcome [4] | outcome [5] | outcome [6] | outcome [7] | outcome [8] | outcome [9] | outcome [10] | outcome [11] | outcome [12] | outcome [13] | outcome [15] | outcome [16]

O=C(Cc1cccc(F)c1F)NC1CCCN(Cc2ccc(Cl)cc2)C1 (centres undefined)
inactive: outcome [1] | outcome [2] | outcome [3] | outcome [4] | outcome [5] | outcome [6] | outcome [17] | outcome [8] | outcome [9] | outcome [11] | outcome [12] | outcome [13] | outcome [14] | outcome [15] | outcome [16]
active: activation [10] 37.5%

O=c1[nH][nH]c(-c2ccccc2)c1C=Nc1ccc(Cl)cc1
active: potentiation [14] 79.8%
inactive: outcome [1] | outcome [2] | outcome [3] | outcome [4] | outcome [5] | outcome [6] | outcome [7] | outcome [8] | outcome [9] | outcome [10] | outcome [11] | outcome [12] | outcome [13] | outcome [15] | outcome [16]

N#CC1=C(N)C(C#N)(C#N)C(c2cccnc2)C2CC(c3ccccc3)CC=C12 (centres undefined)
active: potentiation [4] 77% | potentiation [14] 9.65%
inactive: outcome [1] | outcome [2] | outcome [3] | outcome [5] | outcome [6] | outcome [7] | outcome [8] | outcome [9] | outcome [10] | outcome [11] | outcome [12] | outcome [13] | outcome [15] | outcome [16]

COC(=O)c1ccc(C(=S)NCC2(N(C)C)CCCCC2)cc1
active: activation [1] 181% | activation [10] 41% | activation [12] 22.2% | activation [15] 14.7%
inactive: outcome [2] | outcome [3] | outcome [4] | outcome [5] | outcome [6] | outcome [17] | outcome [8] | outcome [9] | outcome [11] | outcome [13] | outcome [14] | outcome [16]

CCCCN(C)CCNC(=O)c1cc2c(-c3cccc(OC)c3)nn(C)c2s1
inactive: outcome [1] | outcome [2] | outcome [3] | outcome [4] | outcome [5] | outcome [6] | outcome [7] | outcome [8] | outcome [9] | outcome [10] | outcome [11] | outcome [12] | outcome [13] | outcome [15] | outcome [16]
active: potentiation [14] 39.5%

CCOC(=O)C1(CCOC)CCN(Cc2ccccc2-c2ccco2)CC1
active: activation [1] 60% | activation [10] 68.5%
inactive: outcome [2] | outcome [3] | outcome [4] | outcome [5] | outcome [6] | outcome [17] | outcome [8] | outcome [9] | outcome [11] | outcome [12] | outcome [13] | outcome [14] | outcome [15] | outcome [16]

O=C(NCc1ccccc1)C1=C[C@H](c2ccc(Br)cc2)C[C@H](OCc2ccc(CO)cc2)O1
inactive: outcome [1] | outcome [2] | outcome [3] | outcome [5] | outcome [6] | outcome [7] | outcome [8] | outcome [9] | outcome [10] | outcome [11] | outcome [12] | outcome [13] | outcome [15] | outcome [16]
active: potentiation [4] 35% | potentiation [14] 97.6%

CCn1c(O)c(N=NC(=O)c2cccc(S(=O)(=O)N3CCCCC3)c2)c2ccccc21
active: potentiation [14] 6.79%
inactive: outcome [1] | outcome [2] | outcome [3] | outcome [4] | outcome [5] | outcome [6] | outcome [7] | outcome [8] | outcome [9] | outcome [10] | outcome [11] | outcome [12] | outcome [13] | outcome [15] | outcome [16]

COC(=O)[C@@]12CCCCN1[C@H](c1ccc(-c3cccc(Cl)c3)c(OC)c1)[C@H]1C(=O)N(C)C(=O)[C@H]12
inactive: outcome [1] | outcome [2] | outcome [3] | outcome [5] | outcome [6] | outcome [7] | outcome [8] | outcome [9] | outcome [10] | outcome [11] | outcome [12] | outcome [13] | outcome [15] | outcome [16]
active: potentiation [4] 27% | potentiation [14] 52.4%
